Source: PubChem BioAssay
VP16 counter – Gal4-VP16 reporter inhibition counter-screen; Drosophila S2 Gal4-VP16 UAS-luciferase, luminescence, 20 h; Potency, µM (highest dose often 53.6 µM), actives largely listed as inhibitors; 310,000 tested, 3.5% active; AID 2546;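 note: Gal4-VP16 expression switched on by copper sulfate through the metallothionein promoter; nearly all actives have a fitted effect of over 50% in size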
Luc counter – counter-screen: inhibitors of Kinase-Glo firefly luciferase; AID 1379; Kinase-Glo luciferase, ATP luminescence, 8 min; 200,000 tested, 0.28% active; Potency, µM (doses to about 38.3 µM), most hits filed as inhibitors; Q27757; note: nearly all actives have a fitted effect of over 60% in size
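Recombinant Kinase-Glo luciferase, 10 uM ATP (linear range), luciferin; imidazole pH 7.2 / KCl / MgCl2 / Tween / BSA buffer; 8 min RT; luminescence.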
RORgamma inh – ROR gamma (mouse) transcription inhibition; P51450; Drosophila S2 Gal4-RORgamma UAS-luciferase reporter, 20 h; Potency, µM (highest dose often 53.6 µM), usual class: inhibitors; 310,000 tested, 5.4% active; AID 2551; note: nearly all actives have a fitted effect of over 60% in size
Target sequence (P51450 whole entry, looked up, the tested form may be a part): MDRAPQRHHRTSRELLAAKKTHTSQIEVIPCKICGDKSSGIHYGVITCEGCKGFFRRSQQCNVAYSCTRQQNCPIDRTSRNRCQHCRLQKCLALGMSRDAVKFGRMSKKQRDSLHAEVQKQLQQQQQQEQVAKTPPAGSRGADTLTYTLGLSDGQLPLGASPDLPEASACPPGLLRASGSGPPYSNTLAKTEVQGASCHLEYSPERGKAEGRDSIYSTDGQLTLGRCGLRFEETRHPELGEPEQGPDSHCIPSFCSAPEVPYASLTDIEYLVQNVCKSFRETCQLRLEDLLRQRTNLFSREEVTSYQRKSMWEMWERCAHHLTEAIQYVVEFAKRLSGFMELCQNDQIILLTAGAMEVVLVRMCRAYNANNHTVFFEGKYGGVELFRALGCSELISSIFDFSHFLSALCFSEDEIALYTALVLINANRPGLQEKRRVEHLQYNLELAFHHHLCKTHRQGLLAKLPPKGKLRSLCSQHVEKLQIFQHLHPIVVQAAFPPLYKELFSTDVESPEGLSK
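Luciferase reporter read in Schneider cells carrying Gal4-RORγ (mouse) and UAS-Photinus luciferase; cells given compound 1 h before 700 uM copper sulfate induction, then incubated 20 h at ambient temperature.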
A number is an active result; n = inactive; u = inconclusive; x = not tested or not shown; ! = not active in a repeat; [ ] = another dose, or the depositor's remark. This is a sample that favours compounds with a hit; in the whole collection about 6.2% have one here. Calls come from the whole dose curve; as a rule, active = well fitted curve in the direction sought with a large enough effect; inconclusive = small, poorly fitted or top-dose-only effect, or another doubt; inactive = no such curve, though single readings can be large; an effect the other way counts as inactive or inconclusive.

SMILES	VP16 counter	Luc counter	RORgamma inh
O=C(Nc1sc2c(c1C(=O)O)CCCCC2)c1ccco1	u	n	n
CCN(CC)C(=O)Cn1c(=O)n(CCC(=O)Nc2ccc(F)cc2)c(=O)c2sccc21	n	x	n
Cc1ccc(-n2[nH]c3c4c(ccc3c2=O)C(=O)c2ccccc2C4=O)cc1	n	n	n[10 µM]
O=C(CNC(=S)NC(=O)c1ccc(F)cc1)c1ccccc1	n	n	11µM
Oc1c(C(c2ccccn2)N2CCCCC2)cc(Cl)c2cccnc12 (stereo not given)	u	x	2.8µM
Cc1ccc(NC(=S)N(CCN2CCOCC2)Cc2ccccc2F)cc1	n	n	u
CC(C)(C)NC(=O)CCc1ncc(C(F)(F)F)cc1Cl	n	n	n
Cc1cccc(NC(=S)NC2CC3CCC(C2)N3Cc2ccco2)c1 (stereo not given)	n	n	n
Cc1ccc2oc(-c3ccc(C)c(NC(=S)NC(=O)c4cccs4)c3)nc2c1	7.1µM	n	7.1µM
Cc1c(-n2c(=S)[nH]c3ccccc3c2=O)c(=O)n(-c2ccccc2)n1C	n	n	n
Cc1ccc2nc(NC(=O)c3ccco3)sc2c1	7.1µM	u	8.9µM
Nc1cccc(-n2nncc2-c2ccc(Cl)cc2)c1	n	n	n
COC(=O)c1cnn(-c2ccccc2)c1/C=N/NC(=S)Nc1ccccc1	3.5µM	x	0.89µM
CC(Oc1ccc(Cl)cc1)C(=O)Nc1nccs1 (stereo not given)	n	n	14µM
O=C(c1ccco1)N1CCCN(Cc2nc(Cc3ccccc3)no2)CC1	n	n	n
CCOc1cc2[nH]c(=S)n(CCN3CCC(C)CC3)c(=O)c2cc1OCC	n	n	n
OCCCc1cn(Cc2ccccc2)c2ccccc12	n	x	n
O=C(Nc1ccccc1)N1CCc2ccccc2C1	n	n	n
Cc1ccc(-c2csc3nc(CN(C)Cc4ccccc4)[nH]c(=O)c23)cc1	6.3µM	n	1.3µM
COc1ccc(CNc2nc(NCc3ccc(OC)c(OC)c3)n(C(=O)c3cccs3)n2)cc1OC	n	n	u
CC1C/C(=C\c2cccnc2)C(=O)/C(=C/c2cccnc2)C1 (stereo not given)	0.63µM	n	1.1µM
CC(C)(C)OC(=O)C1=NOC2(C=CC(=O)C=C2)C1	13µM!	n	u
Nc1nc(SCc2ccccc2)c2ncn(Cc3ccccc3)c2n1	x	n[7.66 µM]	x
S=C(Nc1cccnc1)Nc1cccc2cnccc12	n	n	n
O=[N+]([O-])c1cc(Br)c(O)c(C=Nc2ccc(N3CCOCC3)cc2)c1	n	n	n
SMILES	VP16 counter	Luc counter	RORgamma inh
CCOC(=O)c1c(S(=O)(=O)Nc2ccc(F)cc2Cl)c(C)n(C)c1C	n	x	n
CC1(C)Oc2cc3c(cc2O1)OC(C)(C)O3	n[10 µM]	x	n[10 µM]
Cc1cccc(-n2c(N)c(-c3nc4ccccc4n3C)c3nc4ccccc4nc32)c1	5µM	n	2.8µM
CCOC(=O)c1sc(NC(=O)CCN2CCCCCC2)c(C(=O)OCC)c1C	u	n	11.2µM
CC(C)(O)C(=O)O	n	x	n
Cc1cccc(C)c1NC(=S)N(Cc1ccccc1)Cc1cccs1	n[10 µM]	n	7.1µM
CC1CCCC(C)N1/N=C/c1cc(Br)cc(Br)c1O (stereo not given)	u	x	n
N#C/C(=C\c1cccc(Br)c1)C(=O)N1CCCCC1	u	x	2.5µM
c1ccc(CNCCN2CCNCC2)nc1	n	n	n
COc1ccc2nc(NC(=O)c3ccco3)sc2c1	10µM	x	10µM
Cc1ccc(C2C3=C(CCCC3=O)Nc3c2c(C)nn3-c2ccccn2)o1 (stereo not given)	n	n	n
CCOC(=O)CN1C(=O)CC(c2ccc([N+](=O)[O-])cc2)C1=O (stereo not given)	u	x	n
O=C(CCn1nnc(-c2cccs2)n1)NC1CCCCC1	n	n	n
COc1cc2c(cc1OC)C(COc1cccc(C(F)(F)F)c1)NCC2 (stereo not given)	n	x	n
COc1ccc2c(C)nc(Nc3nc(C)c(C)c(=O)[nH]3)nc2c1	2.8µM	n	5µM
CCOC(=O)CC(=O)Nc1ccc(Br)cc1C(=O)O	n	n	1.6µM
Cc1ccc(NC(=O)CSc2nnc(-c3ccco3)o2)c(C)c1	n	n	n
COC(=O)N1C2=C(c3ccccc3[C@@H]1CC(=O)Nc1ccc3ccc4cccc5ccc1c3c45)[C@@H]1C(=O)N(c3ccccc3)C(=O)[C@@H]1[C@H](C)C2	x	n[7.66 µM]	x
CC1(C)C(C(=O)O)N2C(=O)C(NC(=O)Cc3ccccc3)C2S1=O (stereo not given)	n	x	n
O=C(O)CNC(=O)c1ccc(S(=O)(=O)N2CCOCC2)cc1	n	n	n
CSc1ccccc1C(=O)Nc1nc2ccccc2c(=O)[nH]1	u	x	n
CCN(CC)S(=O)(=O)c1ccc(C(=O)NCCN(C)C)cc1	n[10 µM]	n	n
CN(C)c1cc[n+](Cc2c(Cl)cccc2Cl)cc1	u	n	u
N#C/C(=C/c1ccc(CNC(=O)C(=O)Nc2cc(Cl)cc(Cl)c2)o1)C(=O)NCc1cccnc1	n	n	n[10 µM]
CCCn1ncc(CN2CCC(C(=O)Nc3cccc(-c4cccc(F)c4)c3)CC2)c1C	n	x	n
SMILES	VP16 counter	Luc counter	RORgamma inh
CC(C)N=c1scc(-c2ccco2)n1/N=C/c1ccc(O)c(O)c1	16µM	n	1.4µM
O=C(O)c1ccc(NS(=O)(=O)c2ccc3c(c2)C(=O)c2ccccc2C3=O)cc1	n	n	n
Oc1ccc(/C=N/n2c(-c3ccco3)csc2=Nc2cccnc2)c(O)c1	n	n	n
O=C(NN=C1CCCC1)c1cc(Cl)cc(Cl)c1O	n	x	n
COc1ccc(C(=O)Cc2ccccc2)cc1OC	n	n	n
Cc1cccc(NC(=O)C2CCCN(C(=O)Nc3ccc(F)cc3)C2)c1 (stereo not given)	n	x	n
CC12CC3CC(C)(C1)CC(C(=O)NCc1ccncc1)(C3)C2	n	x	n
CCCCNC(=S)NNC(=O)C1=NN(c2cc(C)ccc2C)C(=O)CC1	n	x	u
COc1ccc(CCN2C(=S)NC3CC2(C)Oc2ccc([N+](=O)[O-])cc23)cc1OC (stereo not given)	u	n	16µM
C/C(CC(C)(C)c1ccccc1)=N\NS(=O)(=O)c1ccccc1	n	n	n
Cc1cc(Oc2ccccc2)nc(SCC(=O)Nc2ccc(Cl)cc2Cl)n1	n	n	3.5µM
CC(=O)Nc1cccc(/C(C)=N/NC(N)=S)c1	n	n	u
CC(=O)Nc1cccc(NC(C)=O)n1	n	n	n
COc1nc(C#N)nc(N(C)C)n1	n	n	n
Cc1ccc(C(=O)NCCCc2ccccc2)c(Cl)c1	n	x	11.2µM
CC(=O)c1ccc(-n2c(SCC(=O)c3c[nH]c4ccccc34)nc3ccccc3c2=O)cc1	n	n	1.4µM
COc1cccc(NC(=S)NNC(=O)Cn2nc(C(F)F)cc2C(F)F)c1	u	n	1.12µM
O=C(Nc1nonc1-c1ccc(Cl)cc1)c1ccccc1	u	n	11.2µM
O=[N+]([O-])c1cccc(/C=N\N=C2c3ccccc3-c3ccccc32)c1O	20µM	n	10µM
CCOC(=O)C1(CCCc2ccccc2)CCN(Cc2cnc(C)s2)CC1	n	n	n
Oc1c(C=NCc2ccc(F)cc2)[nH]c2ccc(Br)c(Cl)c12	n	n	n
COc1ccc(OC)c(NC(=O)c2ccno2)c1	n	n	n
